Compound activity (PubChem)
Hits are enriched below; roughly 3.1% of the tested compounds scored in any of these assays.
Bead autofluor: flagged as autofluorescent in microsphere protease counterscreen; 360,000 tested, 3.1% active; fluorescence intensity (no concentration beside the values); compound autofluorescence counterscreen, microsphere flow cytometry; stronger effect = higher value; in the data active = fluorescence intensity above about 16000; inconclusive = no clear call, values can overlap the other calls
SSB-PriA inh: K. pneumoniae PriA-SSBct interaction inhibition | 430,000 tested, 0.6% active | AlphaScreen SSBct-PriA binding, biotinylated peptide | inhibition, % at 33 µM; in the data active = inhibition mostly above about 37%, no sharp cut-off; inactive = mostly below about 20%;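 also: plate controls were negative control peptide for no effect and reference peptide for full effect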
BoNT A protease: inhibitors of Botulinum neurotoxin A light chain protease | 360,000 tested, 0.17% active | multiplex microsphere protease substrate cleavage, flow cytometry | AID 588499 | inhibition, % at 10 µM; also: plate controls were buffer without enzyme for full effect and enzyme alone for no effect
Anthrax LF prot: anthrax lethal factor protease inhibition; P15917; multiplex microsphere protease cleavage assay, LF; inhibition, % at 10 µM; 360,000 tested, 0.12% active; also: plate controls were buffer without enzyme for full effect and enzyme alone for no effect
BoNT-F LC inh: BoNT F light chain protease inhibition. Multiplex microsphere protease cleavage assay, flow cytometry. inhibition, % at 10 µM. 360,000 tested, 0.22% active. AID 588497; in the data active = inhibition above about 35%, passing the limit was not always enough; inconclusive = no clear call, values can overlap the other calls; also: plate controls were buffer without enzyme for full effect and enzyme alone for no effect
The depositor's hits bear a star; ? = inconclusive; nt = no result shown; + = active, no number; ! = a repeat was not active. Rule as the data show it, unless noted: active = inhibition above about 30%; inconclusive = no clear call, values can overlap the other calls; inactive = below that.

SMILES | Bead autofluor | SSB-PriA inh | BoNT A protease | Anthrax LF prot | BoNT-F LC inh
C=CCn1c(Cc2cccs2)nnc1SCC(=O)c1ccc(F)cc1 | 9208 | -3 | -1 | -6 | -17
CCOc1ccc(OCC(=O)N2CCN(c3nccn3-c3ccc(C)cc3)CC2)cc1 | nt | 60* | nt | nt | nt
CCC(NS(=O)(=O)c1ccc(C)cc1)C(=O)O (configuration not stated) | 21879* | -4 | 1 | -1 | 1
Cc1ccc(C(=O)CSc2n[nH]c(-c3ccco3)n2)cc1C | 17185* | -3 | -2 | -2 | -3
Cc1ccc(-c2nc(CSCC(=O)N3CCCC3)c(C)o2)cc1 | 23517* | -17 | -3 | -4 | -4
C=CCn1c(-c2cccn(Cc3ccccc3)c2=O)n[nH]c1=S | 21465* | -17 | -6 | -3 | -6
CC(=O)Nc1ccc(S(=O)(=O)N2CCN(S(=O)(=O)c3ccc(NC(C)=O)cc3)CC2)cc1 | 3611 | -18 | 0 | 7 | 0
Cc1c(O[C@@H]2O[C@H](CO)[C@@H](O)[C@H](O)[C@H]2O)ccc2c1oc(=O)c1ccccc12 | 3855 | 6 | 3 | -2 | 35*
CC1CCN(S(=O)(=O)c2cccc(-c3nnc(-c4cccnc4)o3)c2)CC1 | 3713 | -7 | 0 | -4 | -2
CN(C(=O)COC(=O)C1CCN(S(=O)(=O)c2c(Cl)cccc2Cl)CC1)C1CCS(=O)(=O)C1 (configuration not stated) | ? | -10 | 3 | 2 | 13
COc1ccc(C)cc1S(=O)(=O)N1c2ccccc2CC1C (configuration not stated) | 17618* | -24 | -6 | 0 | -7
c1ccc(-n2ncc3c(N4CCN(c5ccccn5)CC4)nc(N4CCCCCC4)nc32)cc1 | 19448* | -7 | 2 | -3 | 1
Cc1cc(-c2nnc(NC(=O)CN3C(=O)c4ccccc4C3=O)o2)nn1C | nt | -1 | nt | nt | nt
COc1ccc2nc(-c3cccc(NS(=O)(=O)c4cc(F)ccc4F)c3)cn2n1 | nt | -7 | nt | nt | nt
Cc1ccc(S(=O)(=O)NC(=O)c2cccn2C)cc1 | 16326* | -1 | 0 | 0 | -1
O=S(=O)(NC[C@H]1CCCN1c1ccccc1)c1cccc2ccccc12 | nt | 32* | nt | nt | nt
C=CCN1C[C@@H](c2nc3ccccc3n2CCCCOc2ccccc2)CC1=O | nt | -1 | nt | nt | nt
COc1cccc(-c2cc(CNC(=O)c3ccccc3C(F)(F)F)no2)c1 | nt | -23 | nt | nt | nt
O=C(NC[C@H](O)c1ccc(C(F)(F)F)cc1)c1ccc(Br)o1 | nt | -4 | nt | nt | nt
CC(C)Nc1oc(Cc2cccc3ccccc23)nc1C#N | 24202* | 5 | ? | -4 | 1
Oc1ccc2ccccc2c1/C=N/Nc1nnc(-c2ncc[nH]2)c2ccccc12 | 9066 | nt | 6 | 14 | -7
CCOC(=O)c1c(NC(=O)CNCCCN2CCOCC2)sc(C)c1C | nt | -1 | nt | nt | nt
CCN1CCc2c(sc(NC(=S)NC(=O)c3ccc(Cl)cc3)c2C(N)=O)C1 | 16287* | 0 | -14 | 1 | ?
O=C(CN1CC(=O)Oc2ccccc21)Nc1nc(-c2ccccn2)cs1 | nt | 100* | nt | nt | nt
COc1ccc(CC(=O)Nc2nnc(-c3ccc(Br)s3)o2)cc1 | nt | -12 | nt | nt | nt
SMILES | Bead autofluor | SSB-PriA inh | BoNT A protease | Anthrax LF prot | BoNT-F LC inh
CC(=O)NC(=Nc1nc(C)cc(C)n1)Nc1ccc(Cl)cc1Cl | nt | -12 | nt | nt | nt
CCn1ncc(C2=NOC(C(=O)NCc3ccc(OC)cc3)C2)c1C (configuration not stated) | 9292 | -8 | 1 | 0 | 9
Cc1ccc(NC(=O)c2cc(NC(=O)C3CC=CCC3C(=O)O)ccc2N2CCOCC2)cc1 (configuration not stated) | 3202 | -20 | 0 | 7 | -4
CCOc1ccc(C(=O)NCC2CCN(Cc3ccco3)CC2)cc1OCC | nt | -4 | nt | nt | nt
Cc1nc(-c2ccccc2Cl)sc1CNC(=O)Cc1c[nH]c2ccccc12 | nt | 7 | nt | nt | nt
COc1ccc(NC(=O)c2noc3c2CCC3)cc1 | 6488 | -7 | 0 | 8 | 0
O=C(CN1CCN(c2nccn2-c2ccccc2F)CC1)N1CCc2ccccc21 | nt | 44* | nt | nt | nt
Cc1cccc(N2C(=O)/C(=C/C=C/c3ccco3)SC2=S)c1C | nt | 7 | nt | nt | nt
CC(=O)c1cccc(NC(=O)c2oc(C)nc2C)c1 | 24179* | -14 | -1 | 2 | -4
Cc1ccc(S(=O)(=O)N=C2C=C(Nc3ccc(O)cc3)C(=O)c3ccccc32)cc1 | nt | 64* | nt | nt | nt
O=C(NCCC(O)C1CCOCC1)c1cccc(Br)c1 (configuration not stated) | nt | -2 | nt | nt | nt
CC1(C)CC(NS(=O)(=O)CC23CCC(CC2=O)C3(C)C)CC(C)(C)N1 (configuration not stated) | nt | 0 | nt | nt | nt
O=C(c1csc(Nc2ccccc2)n1)N1CCN(Cc2ccc3c(c2)OCO3)CC1 | nt | + | nt | nt | nt
O=C(NC(c1ccccc1)c1ccccc1)c1cccc(Oc2ccccn2)c1 | nt | 0 | nt | nt | nt
CCCCN(C(=O)c1ccc(C(C)(C)C)cc1)C1CCS(=O)(=O)C1 (configuration not stated) | nt | -11 | nt | nt | nt
Cc1cc2cc(CNC(=O)c3ccc(Br)cc3)ccc2[nH]1 | nt | 20 | nt | nt | nt
CCOC(=O)Cc1csc(NC(=O)c2ccc(Br)cc2)n1 | 3339 | -18 | 0 | -7 | ?
Cc1ncc(CO)c(C=NNc2ccc(C(F)(F)F)cn2)c1O | nt | 72* | nt | nt | nt
CCOc1ccc(OCC(=O)OCn2c(SC)nnc(C)c2=O)cc1 | 1982 | -11 | -1 | -2 | -5
O=c1c2nnn(-c3cccc(F)c3)c2ncn1Cc1cccnc1 | nt | -14 | nt | nt | nt
Cn1cnc2nc3n(c2c1=O)CCC3 | 16811* | -5 | 0 | -2 | 2
O=C(NCc1ccccc1)N[C@@H](Cc1ccccc1)C(=O)O | 16799* | 0 | ? | -3 | -5
C=C1C(C(=O)Nc2ccc(S(=O)(=O)Nc3ncccn3)cc2)C1C(=O)Nc1ccc(S(=O)(=O)Nc2ncccn2)cc1 (configuration not stated) | nt | -33 | nt | nt | nt
O=S1CCCSC1c1cccnc1 (configuration not stated) | 21912* | -16 | 2 | -5 | -1
Cc1cc(C(=O)NCc2ccccc2)c(=O)[nH]c1C | 23927* | -5 | -4 | -8 | -6
SMILES | Bead autofluor | SSB-PriA inh | BoNT A protease | Anthrax LF prot | BoNT-F LC inh
COC(=O)c1ccc2c(c1)NC(=O)C(N1CCCCC1)S2 (configuration not stated) | 22781* | 0 | 0 | -1 | 0
O=S(=O)(c1ccc(Br)s1)N1CCOC(c2ccc(C(F)(F)F)cc2)C1 (configuration not stated) | nt | -1 | nt | nt | nt
Nc1nccc(-c2ccccn2)n1 | nt | 47 | nt | nt | nt
Cc1cccc(C)c1OCCCCc1c(C)n[nH]c1C | 22821* | -3 | 0 | -8 | -5
O=C(Cn1nc(-c2ccccc2)ccc1=O)NCCN1CCN(c2cccc(Cl)c2)CC1 | 21385* | 8 | -2 | -3 | -6
COc1ccc(-c2nn3c(-c4ccccc4)nnc3s2)cc1 | 20178* | -2 | 0 | 0 | 0
C1CN2CN3CCN(CN1C3)C2 | nt | 80* | nt | nt | nt
NC(=O)[C@@H]1CCCNc2c(I)cc([N+](=O)[O-])cc2C(=O)N[C@@H](Cc2ccccc2)C(=O)N[C@@H](Cc2cnc[nH]2)C(=O)N1 | 2952 | 41* | 0 | 7 | -8
CC(=O)Nc1ccc(C(=O)NCCNC(=O)C(C)(C)C)cc1 | nt | -1 | nt | nt | nt
CCOc1ccc(-c2noc(CCCC(N)=O)n2)cc1OC | 22255* | -18 | -1 | -4 | -2
CCOc1ccc(Cl)cc1S(=O)(=O)NC1CCCCCC1 | nt | -4 | nt | nt | nt
O=C(NNc1ccccn1)C(=O)NNS(=O)(=O)c1ccc(Cl)cc1 | 23954* | -7 | -1 | 0 | 0
CCCN1CCCc2cc(CCNC(=O)c3ccccc3)ccc21 | nt | 57 | nt | nt | nt
